Results taken from the supplement of paper PMC12494721.
Counter-ions that a name gives are not always drawn. Values without a mark were called inactive.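 How the source made its calls: for the amine columns active = adjusted P below 0.05 in both replicates with a change the same way and a mean fold change under 0.8 or over 1.25; inactive = the rest.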

What follows are compounds tested on Klebsiella aerogenes DSM 30053 (assay: fold change of Histamine concentration vs plate DMSO controls (fold change (ratio)); higher = more amine produced, active = hit call of the paper (significant change in both replicates, either direction)). Conditions: incubation time: 27 h, anaerobic, 37 °C.
Summary of the method: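 Amine values are fold changes relative to DMSO-only wells on the same plate. They derive from 27 h, 37 °C anaerobic mGAM cultures of four gut bacterial strains in 80 µL wells, dosed at 20 µM final, or 50 µM final for sweeteners. Extraction of the whole culture, LC–triple-quadrupole MS in dynamic MRM mode, external calibration curves and within-batch drift correction were used, with 2 biological replicates averaged.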

Structure (SMILES)	fold change of Histamine concentration
OC[C@H]1O[C@@H](O[C@H]2[C@H](O)[C@@H](O)[C@H](O)O[C@@H]2CO)[C@H](O)[C@@H](O)[C@H]1O [Lactose] (50 µM)	1.01
C[C@@]12CC[C@@H]3[C@@](CC[C@H]4[C@@]3(C)CCC[C@@]4(C)C(=O)O)(CC1=O)C2 [Iso-Steviol] (50 µM)	1.02
CCCCOc1ccc(C(=O)CCN2CCCCC2)cc1 [Dyclonine hydrochloride] (20 µM)	1
CN(C)c1nc(N(C)C)nc(N(C)C)n1 [Altretamine] (20 µM)	1.08
c1ccc(CNc2ncnc3nc[nH]c23)cc1 [Aminopurine, 6-benzyl] (20 µM)	1.06
OCCN1CCN(CC/C=C2/c3ccccc3Sc3ccc(C(F)(F)F)cc32)CC1 [Flupentixol dihydrochloride cis-(Z)] (20 µM)	1
Cc1onc(-c2ccccc2)c1C(=O)N[C@@H]1C(=O)N2[C@@H]1SC(C)(C)[C@@H]2C(=O)O [Oxacillin sodium] (20 µM)	0.996
Cc1ccc(Cl)c(Nc2ccccc2C(=O)O)c1Cl [Meclofenamic acid sodium salt monohydrate] (20 µM)	0.916
Clc1ccc(C(Cn2ccnc2)OCc2c(Cl)cccc2Cl)c(Cl)c1 (centres undefined) [Isoconazole] (20 µM)	1
NNc1nncc2ccccc12 [Hydralazine hydrochloride] (20 µM)	1.07
O=C(O)CCC(=O)c1ccc(-c2ccccc2)cc1 [Fenbufen] (20 µM)	0.97
C[C@]12CCC(=O)C=C1C=C[C@@H]1[C@@H]2CC[C@@]2(C)[C@H]1CC[C@@]21CCC(=O)O1 [Canrenone] (20 µM)	0.908
CCN(CCO)CCCC(C)Nc1ccnc2cc(Cl)ccc12 (centres undefined) [Hydroxychloroquine sulfate] (20 µM)	1.09
C[C@@H](O)[C@H]1C(=O)N2C(C(=O)O)=C(S[C@@H]3CN[C@H](C(=O)N(C)C)C3)[C@H](C)[C@H]12 [Meropenem] (20 µM)	0.214 (active)
COc1cc(C(=O)OCCCN2CCCN(CCCOC(=O)c3cc(OC)c(OC)c(OC)c3)CC2)cc(OC)c1OC [Dilazep dihydrochloride] (20 µM)	0.938
CCOC(=O)n1ccn(C)c1=S [Carbimazole] (20 µM)	1.04
CCOC(=O)CC(=O)N1CCSC1COc1ccccc1OC (centres undefined) [Moguisteine] (20 µM)	1.02
CN[C@@H]1[C@@H](O[C@H]2O[C@H](CO)[C@@H](N)[C@H](O)[C@H]2O)OC2C[C@@H](N)[C@@H](O[C@H]3[C@H](O)[C@@H](O)[C@H](N)C[C@@H]3N)OC2[C@@H]1O (some centres undefined) [Apramycin] (20 µM)	1.05
Cc1c(OCC(F)(F)F)ccnc1C[S+]([O-])c1nc2ccccc2[nH]1 (centres undefined) [Lansoprazole] (20 µM)	1.03
Cn1c(=O)cc(N2CCC[C@@H](N)C2)n(Cc2ccccc2C#N)c1=O [Alogliptin benzoate] (20 µM)	0.923

Structure (SMILES)	fold change of Histamine concentration
Nc1nc(F)nc2c1ncn2[C@@H]1O[C@H](CO)[C@@H](O)[C@@H]1O [Fludarabine] (20 µM)	0.976
CCN(Cc1ccncc1)C(=O)C(CO)c1ccccc1 (centres undefined) [Tropicamide] (20 µM)	0.947
CNC1(C)C2CCC(C2)C1(C)C (centres undefined) [Mecamylamine hydrochloride] (20 µM)	1.02
CC1=NN(c2ccccc2)C(=O)C1 [Edaravone] (20 µM)	0.97
Nc1ccn([C@@H]2O[C@H](CO)[C@@H](O)C2(F)F)c(=O)n1 [Gemcitabine] (20 µM)	1.07
CCCC(CCC)C(=O)O[C@H]1C[C@H]2CC[C@@H](C1)[N+]2(C)C [Anisotropine Methylbromide] (20 µM)	0.986
COc1c(N2CCNC(C)C2)c(F)cc2c(=O)c(C(=O)O)cn(C3CC3)c12 (centres undefined) [Gatifloxacin] (20 µM)	0.285 (active)
OC(CNCC(O)C1CCc2cc(F)ccc2O1)C1CCc2cc(F)ccc2O1 (centres undefined) [Nebivolol hydrochloride] (20 µM)	1.03
COc1ccccc1O [Guaiacol] (20 µM)	0.966
COc1ccc(CC2c3cc(OC)c(OC)cc3CC[N+]2(C)CCC(=O)OCCCCCOC(=O)CC[N+]2(C)CCc3cc(OC)c(OC)cc3C2Cc2ccc(OC)c(OC)c2)cc1OC (centres undefined) [Atracurium besylate] (20 µM)	1.01
O=C(O)Cc1cc(I)c(Oc2ccc(O)c(I)c2)c(I)c1 [Tiratricol] (20 µM)	1.04
COc1cc(/C=C/C(=O)N2CCN(CC(=O)N3CCCC3)CC2)cc(OC)c1OC [Cinepazide maleate] (20 µM)	1.03
C[C@H](CCC(=O)O)[C@H]1CC[C@H]2[C@@H]3C(=O)C[C@@H]4CC(=O)CC[C@]4(C)[C@H]3CC(=O)[C@]12C [Dehydrocholic acid] (20 µM)	1.02
CN1CCOC(c2ccccc2)c2ccccc2C1 (centres undefined) [Nefopam hydrochloride] (20 µM)	0.855
CCOc1ccc(NC(N)=O)cc1 [(4-Ethoxyphenyl)urea] (50 µM)	0.964
CCCCOc1ccc(CC(=O)NO)cc1 [Bufexamac] (20 µM)	1.25
CCOc1ccc2ccccc2c1C(=O)N[C@@H]1C(=O)N2[C@@H]1SC(C)(C)[C@@H]2C(=O)O [Nafcillin sodium salt monohydrate] (20 µM)	0.899
c1ccc2cc3c(ccc4ccccc43)cc2c1 [Benz[a]anthracene] (20 µM)	1.07
CC(C)NC[C@H](O)COc1cccc2ccccc12 [(S)-(-)-Propranolol hydrochloride] (20 µM)	0.885
